Structures are written as SMILES.

For experiment [1], the target named is Sphingosine kinase 1 (Homo sapiens) (UniProt Q9NYA1). Particulars: at 1 µM.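 Note: mean SPHK1 inhibition value reported from the GSK PKIS kinase panel screen.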
In experiment [2] the target is T1, Sphingosine kinase 2 (Homo sapiens) (UniProt Q9NRA0).
T1 sequence (whole entry): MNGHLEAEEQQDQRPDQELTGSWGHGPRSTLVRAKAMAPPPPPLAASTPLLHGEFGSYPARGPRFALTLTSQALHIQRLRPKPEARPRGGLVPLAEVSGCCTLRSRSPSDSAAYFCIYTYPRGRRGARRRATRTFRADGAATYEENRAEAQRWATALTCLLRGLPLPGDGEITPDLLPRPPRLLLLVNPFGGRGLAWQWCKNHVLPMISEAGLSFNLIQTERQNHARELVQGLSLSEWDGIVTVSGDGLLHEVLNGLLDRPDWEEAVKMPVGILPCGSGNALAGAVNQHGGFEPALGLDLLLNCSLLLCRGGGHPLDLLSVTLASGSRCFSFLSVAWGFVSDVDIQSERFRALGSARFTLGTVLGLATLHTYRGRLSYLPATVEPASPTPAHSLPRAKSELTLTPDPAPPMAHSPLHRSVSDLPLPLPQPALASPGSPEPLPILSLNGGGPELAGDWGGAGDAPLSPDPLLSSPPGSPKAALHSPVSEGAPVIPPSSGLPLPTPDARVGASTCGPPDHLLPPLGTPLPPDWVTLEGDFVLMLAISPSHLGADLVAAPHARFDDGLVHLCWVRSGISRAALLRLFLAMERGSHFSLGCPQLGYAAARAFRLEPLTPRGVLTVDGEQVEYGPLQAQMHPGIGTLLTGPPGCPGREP
Particulars: at 0.1 µM.

For experiment [3], the target named is T1, Sphingosine kinase 2 (Homo sapiens). Particulars: at 1 µM.
The target in experiment [4] is Casein kinase II subunit alpha (Homo sapiens) (UniProt P68400). Particulars: at 0.1 µM.
Casein kinase II subunit alpha (Homo sapiens), sequence (P68400 whole entry, looked up): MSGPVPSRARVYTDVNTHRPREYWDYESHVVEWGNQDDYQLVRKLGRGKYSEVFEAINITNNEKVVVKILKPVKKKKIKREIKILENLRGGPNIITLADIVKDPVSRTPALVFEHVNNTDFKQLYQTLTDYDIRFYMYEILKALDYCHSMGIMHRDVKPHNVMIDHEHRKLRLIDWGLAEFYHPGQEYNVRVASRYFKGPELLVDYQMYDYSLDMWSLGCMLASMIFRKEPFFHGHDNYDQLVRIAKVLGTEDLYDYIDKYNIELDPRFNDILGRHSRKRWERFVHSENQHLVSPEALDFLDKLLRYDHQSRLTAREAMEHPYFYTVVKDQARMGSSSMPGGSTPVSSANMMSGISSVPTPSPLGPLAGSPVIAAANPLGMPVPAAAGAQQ
Experiment [5] has the same target. Particulars: at 1 µM.
In experiment [6] the target is T2, Inhibitor of nuclear factor kappa-B kinase subunit alpha (Homo sapiens) (UniProt O15111).
T2 sequence (whole entry): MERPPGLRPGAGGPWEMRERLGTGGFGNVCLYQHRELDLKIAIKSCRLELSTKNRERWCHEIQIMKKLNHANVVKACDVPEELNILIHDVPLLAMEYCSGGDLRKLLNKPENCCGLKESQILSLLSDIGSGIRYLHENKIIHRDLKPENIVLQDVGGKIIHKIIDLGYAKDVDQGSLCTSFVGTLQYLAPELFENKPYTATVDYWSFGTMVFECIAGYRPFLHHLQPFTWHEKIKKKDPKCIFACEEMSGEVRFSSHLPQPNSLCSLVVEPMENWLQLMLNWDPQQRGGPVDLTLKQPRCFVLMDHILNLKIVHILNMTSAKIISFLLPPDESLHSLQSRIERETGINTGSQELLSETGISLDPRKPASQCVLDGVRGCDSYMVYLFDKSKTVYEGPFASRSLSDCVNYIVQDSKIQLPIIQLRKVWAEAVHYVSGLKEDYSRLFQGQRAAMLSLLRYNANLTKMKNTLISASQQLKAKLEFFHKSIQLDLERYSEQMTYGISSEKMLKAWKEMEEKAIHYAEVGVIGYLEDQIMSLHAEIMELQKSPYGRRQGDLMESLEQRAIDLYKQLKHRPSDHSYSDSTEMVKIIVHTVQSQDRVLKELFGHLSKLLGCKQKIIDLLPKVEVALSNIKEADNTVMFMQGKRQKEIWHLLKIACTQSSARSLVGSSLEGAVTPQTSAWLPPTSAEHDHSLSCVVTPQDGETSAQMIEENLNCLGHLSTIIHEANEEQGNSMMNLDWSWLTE
Particulars: at 0.1 µM.

For experiment [7], the target named is T2, Inhibitor of nuclear factor kappa-B kinase subunit alpha (Homo sapiens). Particulars: at 1 µM.
Experiment [8] deals with T3, Inhibitor of nuclear factor kappa-B kinase subunit beta (Homo sapiens) (UniProt O14920).
T3 sequence (whole entry): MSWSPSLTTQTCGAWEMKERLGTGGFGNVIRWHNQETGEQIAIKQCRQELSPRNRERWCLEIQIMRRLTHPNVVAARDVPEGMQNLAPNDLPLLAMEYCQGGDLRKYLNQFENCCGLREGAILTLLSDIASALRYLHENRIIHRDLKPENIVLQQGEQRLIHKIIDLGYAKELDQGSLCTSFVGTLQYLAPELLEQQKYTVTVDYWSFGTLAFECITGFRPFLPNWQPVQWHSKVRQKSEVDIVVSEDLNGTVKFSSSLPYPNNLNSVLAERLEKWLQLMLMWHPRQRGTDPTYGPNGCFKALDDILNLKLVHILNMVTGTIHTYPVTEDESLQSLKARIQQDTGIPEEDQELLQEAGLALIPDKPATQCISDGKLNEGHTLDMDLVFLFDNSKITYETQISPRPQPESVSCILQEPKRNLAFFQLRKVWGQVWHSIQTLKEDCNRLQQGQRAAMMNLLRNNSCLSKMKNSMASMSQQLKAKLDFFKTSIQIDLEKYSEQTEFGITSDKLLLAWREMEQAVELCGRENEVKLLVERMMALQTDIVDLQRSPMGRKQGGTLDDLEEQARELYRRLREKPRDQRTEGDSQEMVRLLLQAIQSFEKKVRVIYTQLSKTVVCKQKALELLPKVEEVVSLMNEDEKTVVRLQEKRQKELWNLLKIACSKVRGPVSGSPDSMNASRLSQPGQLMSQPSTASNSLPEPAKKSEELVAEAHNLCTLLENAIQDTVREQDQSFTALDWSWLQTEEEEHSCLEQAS
Particulars: at 0.1 µM.

Experiment [9] addresses T3, Inhibitor of nuclear factor kappa-B kinase subunit beta (Homo sapiens). Particulars: at 1 µM.
Experiment [10] deals with T4, Inhibitor of nuclear factor kappa-B kinase subunit epsilon (Homo sapiens) (UniProt Q14164).
T4 sequence (whole entry): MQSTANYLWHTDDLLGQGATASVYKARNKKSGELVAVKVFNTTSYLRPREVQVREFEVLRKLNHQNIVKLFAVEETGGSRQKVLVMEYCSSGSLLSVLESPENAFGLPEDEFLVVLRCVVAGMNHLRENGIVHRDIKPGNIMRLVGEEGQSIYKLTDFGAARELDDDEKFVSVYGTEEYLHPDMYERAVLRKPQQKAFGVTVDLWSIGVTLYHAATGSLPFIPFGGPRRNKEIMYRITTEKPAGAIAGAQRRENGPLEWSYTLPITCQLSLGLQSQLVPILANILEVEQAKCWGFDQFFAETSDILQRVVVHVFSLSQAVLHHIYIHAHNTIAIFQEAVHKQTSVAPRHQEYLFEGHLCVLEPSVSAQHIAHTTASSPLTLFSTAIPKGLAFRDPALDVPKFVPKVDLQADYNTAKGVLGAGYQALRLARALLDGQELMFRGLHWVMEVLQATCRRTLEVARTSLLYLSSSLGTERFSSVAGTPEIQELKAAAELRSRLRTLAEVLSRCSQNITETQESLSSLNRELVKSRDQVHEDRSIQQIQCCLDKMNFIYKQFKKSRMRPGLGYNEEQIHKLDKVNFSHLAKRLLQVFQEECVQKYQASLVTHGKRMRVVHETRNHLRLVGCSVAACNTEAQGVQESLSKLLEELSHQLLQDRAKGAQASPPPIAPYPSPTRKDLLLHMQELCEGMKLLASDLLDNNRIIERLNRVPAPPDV
Particulars: at 0.1 µM.

Experiment [11] has as its target T4, Inhibitor of nuclear factor kappa-B kinase subunit epsilon (Homo sapiens). Particulars: at 1 µM.
Experiment [12] concerns the target T5, Serine/threonine-protein kinase Nek1 (Homo sapiens) (UniProt Q96PY6).
T5 sequence (whole entry): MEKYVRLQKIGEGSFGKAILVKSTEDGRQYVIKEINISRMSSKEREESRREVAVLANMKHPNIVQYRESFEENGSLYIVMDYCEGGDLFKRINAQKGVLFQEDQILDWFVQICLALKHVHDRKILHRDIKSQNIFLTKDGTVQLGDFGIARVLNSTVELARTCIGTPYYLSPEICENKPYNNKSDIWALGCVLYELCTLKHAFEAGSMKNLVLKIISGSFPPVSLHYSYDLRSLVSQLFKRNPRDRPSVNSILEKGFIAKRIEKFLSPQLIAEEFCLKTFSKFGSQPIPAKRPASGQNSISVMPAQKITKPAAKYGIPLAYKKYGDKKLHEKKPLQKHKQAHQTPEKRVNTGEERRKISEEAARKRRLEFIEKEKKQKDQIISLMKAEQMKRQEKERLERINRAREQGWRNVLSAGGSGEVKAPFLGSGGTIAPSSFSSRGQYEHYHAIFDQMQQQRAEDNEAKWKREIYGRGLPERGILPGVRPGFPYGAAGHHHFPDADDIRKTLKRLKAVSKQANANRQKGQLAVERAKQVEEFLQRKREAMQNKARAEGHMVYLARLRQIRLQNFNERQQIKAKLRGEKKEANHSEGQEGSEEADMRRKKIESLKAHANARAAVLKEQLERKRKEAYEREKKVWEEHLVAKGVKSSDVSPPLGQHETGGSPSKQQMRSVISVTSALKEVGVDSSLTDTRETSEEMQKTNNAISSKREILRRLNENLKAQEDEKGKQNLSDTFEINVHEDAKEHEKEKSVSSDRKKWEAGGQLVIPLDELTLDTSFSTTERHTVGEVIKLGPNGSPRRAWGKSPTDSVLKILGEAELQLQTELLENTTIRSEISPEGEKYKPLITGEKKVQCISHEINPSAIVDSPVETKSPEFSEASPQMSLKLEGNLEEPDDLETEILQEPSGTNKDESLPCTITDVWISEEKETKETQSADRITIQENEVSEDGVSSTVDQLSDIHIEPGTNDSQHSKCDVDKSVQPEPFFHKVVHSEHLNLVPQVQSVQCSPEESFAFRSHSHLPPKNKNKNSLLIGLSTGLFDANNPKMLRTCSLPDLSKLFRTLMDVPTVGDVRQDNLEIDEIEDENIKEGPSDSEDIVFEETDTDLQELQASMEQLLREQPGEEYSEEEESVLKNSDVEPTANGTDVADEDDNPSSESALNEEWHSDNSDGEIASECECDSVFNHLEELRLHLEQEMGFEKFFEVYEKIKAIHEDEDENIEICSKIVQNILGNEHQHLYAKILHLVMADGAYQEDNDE
Particulars: at 0.1 µM.

Experiment [13] concerns the target T5, Serine/threonine-protein kinase Nek1 (Homo sapiens). Particulars: at 1 µM.
For experiment [14], the target named is T6, Serine/threonine-protein kinase Nek2 (Homo sapiens) (UniProt P51955).
T6 sequence (whole entry): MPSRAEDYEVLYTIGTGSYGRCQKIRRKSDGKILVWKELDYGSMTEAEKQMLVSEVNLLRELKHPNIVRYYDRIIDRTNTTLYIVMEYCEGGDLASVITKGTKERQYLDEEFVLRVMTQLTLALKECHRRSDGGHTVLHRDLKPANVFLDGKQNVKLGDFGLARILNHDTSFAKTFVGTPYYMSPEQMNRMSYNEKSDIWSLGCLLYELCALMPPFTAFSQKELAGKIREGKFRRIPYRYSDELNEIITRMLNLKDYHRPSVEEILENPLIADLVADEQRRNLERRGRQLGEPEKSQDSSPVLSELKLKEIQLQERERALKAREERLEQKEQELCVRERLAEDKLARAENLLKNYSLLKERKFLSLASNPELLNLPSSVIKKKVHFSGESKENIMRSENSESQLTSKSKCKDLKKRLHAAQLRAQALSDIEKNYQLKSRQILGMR
Particulars: at 0.1 µM.

In experiment [15] the target is T6, Serine/threonine-protein kinase Nek2 (Homo sapiens). Particulars: at 1 µM.
The target in experiment [16] is Serine/threonine-protein kinase Nek6 (Homo sapiens) (UniProt Q9HC98). Particulars: at 0.1 µM.
Serine/threonine-protein kinase Nek6 (Homo sapiens), sequence (Q9HC98 whole entry): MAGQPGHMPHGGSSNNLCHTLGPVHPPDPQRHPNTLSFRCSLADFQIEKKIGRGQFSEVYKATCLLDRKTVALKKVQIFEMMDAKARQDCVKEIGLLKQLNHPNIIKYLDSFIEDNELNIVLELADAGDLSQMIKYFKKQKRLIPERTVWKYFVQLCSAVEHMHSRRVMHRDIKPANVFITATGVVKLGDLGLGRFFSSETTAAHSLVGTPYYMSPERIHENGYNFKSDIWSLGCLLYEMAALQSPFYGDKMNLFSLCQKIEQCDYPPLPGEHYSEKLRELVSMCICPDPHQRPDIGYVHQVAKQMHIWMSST
Experiment [17] shares this target. Particulars: at 1 µM.
Experiment [18] deals with Serine/threonine-protein kinase Nek7 (Homo sapiens) (UniProt Q8TDX7). Particulars: at 0.1 µM.
Serine/threonine-protein kinase Nek7 (Homo sapiens), sequence (Q8TDX7 whole entry, looked up): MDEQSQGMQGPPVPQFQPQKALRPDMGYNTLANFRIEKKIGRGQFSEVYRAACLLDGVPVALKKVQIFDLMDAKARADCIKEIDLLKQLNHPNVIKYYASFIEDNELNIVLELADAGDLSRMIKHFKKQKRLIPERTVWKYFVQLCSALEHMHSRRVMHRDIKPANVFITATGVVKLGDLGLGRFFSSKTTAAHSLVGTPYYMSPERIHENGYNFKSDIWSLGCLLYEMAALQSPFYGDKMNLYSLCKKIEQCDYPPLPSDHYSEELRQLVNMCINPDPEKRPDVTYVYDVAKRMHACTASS
Experiment [19] shares this target. Particulars: at 1 µM.
Experiment [20] addresses T7, Serine/threonine-protein kinase Nek9 (Homo sapiens) (UniProt Q8TD19).
T7 sequence (whole entry): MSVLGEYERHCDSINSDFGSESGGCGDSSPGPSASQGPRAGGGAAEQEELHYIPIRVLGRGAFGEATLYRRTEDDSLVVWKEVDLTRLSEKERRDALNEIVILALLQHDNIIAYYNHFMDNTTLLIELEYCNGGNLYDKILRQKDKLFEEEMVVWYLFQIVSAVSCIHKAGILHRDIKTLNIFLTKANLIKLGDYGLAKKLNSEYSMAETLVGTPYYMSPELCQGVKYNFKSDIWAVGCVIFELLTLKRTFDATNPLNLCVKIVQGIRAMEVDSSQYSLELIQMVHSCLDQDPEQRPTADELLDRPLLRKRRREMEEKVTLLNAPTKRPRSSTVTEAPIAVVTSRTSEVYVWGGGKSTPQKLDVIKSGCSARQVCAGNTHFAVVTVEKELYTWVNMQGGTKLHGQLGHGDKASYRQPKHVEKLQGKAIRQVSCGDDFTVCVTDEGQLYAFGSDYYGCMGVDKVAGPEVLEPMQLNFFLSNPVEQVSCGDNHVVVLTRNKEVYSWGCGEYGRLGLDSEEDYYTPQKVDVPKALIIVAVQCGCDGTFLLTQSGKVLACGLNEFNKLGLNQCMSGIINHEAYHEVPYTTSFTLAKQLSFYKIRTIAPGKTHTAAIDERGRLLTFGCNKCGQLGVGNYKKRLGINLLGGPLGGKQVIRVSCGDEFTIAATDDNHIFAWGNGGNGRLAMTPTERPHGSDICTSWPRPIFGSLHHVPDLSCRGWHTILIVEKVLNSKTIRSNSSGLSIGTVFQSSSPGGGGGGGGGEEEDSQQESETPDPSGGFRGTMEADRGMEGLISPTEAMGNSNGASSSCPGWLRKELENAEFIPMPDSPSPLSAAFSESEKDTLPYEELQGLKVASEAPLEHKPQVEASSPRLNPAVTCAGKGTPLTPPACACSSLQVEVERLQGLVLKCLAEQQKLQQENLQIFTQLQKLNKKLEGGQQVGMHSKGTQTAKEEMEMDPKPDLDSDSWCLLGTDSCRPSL
Particulars: at 0.1 µM.

Sphingosine kinase 1 (Homo sapiens), sequence (Q9NYA1 whole entry): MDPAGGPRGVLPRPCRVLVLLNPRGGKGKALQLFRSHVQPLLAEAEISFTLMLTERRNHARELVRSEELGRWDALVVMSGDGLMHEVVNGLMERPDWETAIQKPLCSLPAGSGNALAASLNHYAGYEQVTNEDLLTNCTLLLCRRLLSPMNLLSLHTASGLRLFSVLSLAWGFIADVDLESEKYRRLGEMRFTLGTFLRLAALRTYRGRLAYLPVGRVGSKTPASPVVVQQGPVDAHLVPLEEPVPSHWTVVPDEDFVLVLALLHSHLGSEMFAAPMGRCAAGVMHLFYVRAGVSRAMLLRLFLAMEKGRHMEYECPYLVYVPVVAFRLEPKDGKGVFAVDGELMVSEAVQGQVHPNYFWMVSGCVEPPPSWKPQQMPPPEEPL

Broadly, the inhibition is the drop in the measured response relative to a control, in per cent. For `O=C1Nc2ccccc2/C1=C1\CCc2cc(O)ccc21`, the inhibition was -8.14% in experiment [1]; -0.36% in [2]; -2.47% in experiment [3]; 3.18% in experiment [4]; 9.1% in experiment [5]; 13% in experiment [6]. Also, the inhibition in experiment [7] stood at 5.45%; in experiment [8] it was 5.41%; in experiment [9] it was 5.64%; in experiment [10], 6.27%; in [11], 20.3%; in [12] it was 3.11%. Besides, the inhibition in [13] turned out to be 4.37%; in [14] it was 7.09%; in experiment [15], 5.47%; in [16] it was 1.9%; in experiment [17], 1.99%; in [18], 5.62%. Also, the inhibition amounted to 4.31% in experiment [19] and 8.42% in experiment [20].

Values taken from ChEMBL document CHEMBL1961873, “Compounds: GSK PKIS; Assays: Nanosyn kinase panel” (2012).
